Screening data: PubChem, several laboratories
ATG4B inhibitor – ATG4B protease inhibitors, primary screen, biochemical, fluorescence, uHTS. AID 504462, 2011. Cysteine protease ATG4B (Homo sapiens), Q9Y4P1. ATG4B cleavage of LC3-PLA2, NBD-HPC fluorescence, 1 h. inhibition, % at 8.33 µM. actives 0.51% (n = 340,000); in the data active = inhibition above about 40%
Target sequence (Q9Y4P1 whole entry, looked up): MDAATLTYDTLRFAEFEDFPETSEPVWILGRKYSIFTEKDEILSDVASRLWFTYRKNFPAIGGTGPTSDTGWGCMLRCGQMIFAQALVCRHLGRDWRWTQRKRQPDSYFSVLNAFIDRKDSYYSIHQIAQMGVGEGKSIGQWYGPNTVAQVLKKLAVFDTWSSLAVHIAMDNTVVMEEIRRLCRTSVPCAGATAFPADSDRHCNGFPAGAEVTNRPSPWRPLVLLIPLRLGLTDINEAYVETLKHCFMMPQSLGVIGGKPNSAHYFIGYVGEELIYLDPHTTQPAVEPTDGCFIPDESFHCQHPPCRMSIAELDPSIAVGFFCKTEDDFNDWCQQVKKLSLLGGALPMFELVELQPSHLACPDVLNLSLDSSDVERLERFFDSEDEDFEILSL
tim10-1 inh – growth inhibitors of tim10-1 mutant yeast, primary screen, luminescence, uHTS; S. cerevisiae tim10-1 ts strain growth, BacTiter-Glo, 24 h; inhibition, % at 20 µM; AID 463190, 2010; actives 2.2% (n = 330,000);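 active = inhibition of at least 40%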;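 also: mutant grown at 25 °C; 0% = DMSO wells with yeast and 100% = wells holding no yeast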
SKKanGAS inh – S. pyogenes SKKanGAS growth inhibitors in kanamycin, primary screen, streptokinase expression inhibitor project, SKKanGAS strain, BacTiter-Glo luminescence; inhibition, % at 7.5 µM; actives 1.3% (n = 300,000); 6 h;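 active = mean replicate score, as percent of positive control median, at least 50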;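 also: strain carries kanamycin resistance gene driven by streptokinase promoter and grows in 40 µg/ml kanamycin; loss of luminescence reflects streptokinase promoter inhibition or plain growth inhibition; 0% = median of DMSO wells and 100% = positive control at its reference dose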
PfHsp90 yeast 2 – growth inhibition of PfHsp90-expressing yeast, primary screen, antimalarial PfHsp90 inhibitor project, S. cerevisiae, BacTiter-Glo luminescence, single point, set 2; BacTiter-Glo ATP, 48 h; yeast lacking PDR1 and PDR3 efflux regulators; inhibition, % at 9.4 µM; actives 0.32% (n = 310,000);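 active = every replicate shows inhibition above about 80%, whatever the replicate mean, limit read from the data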;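 also: 0% = DMSO neutral controls and 100% = 20 µM radicicol positive controls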
tim23-1 inh – growth inhibitors of tim23-1 mutant yeast, primary screen, luminescence, uHTS. AID 463212, 2010. inhibition, % at 20 µM. actives 1.3% (n = 330,000). S. cerevisiae tim23-1 growth, BacTiter-Glo luminescence, 24 h;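 active = growth inhibition of the mutant yeast at or above 50%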;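 also: temperature-sensitive mutant grown at 25 °C; plate controls were DMSO-treated mutant yeast for no effect and medium wells lacking yeast for full effect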
TIM10 inh – growth inhibitors of isogenic TIM10 control yeast, primary screen, counter-screen for tim10-1 yeast inhibitor project, luminescence, uHTS | AID 463195, 2010 | inhibition, % at 10 µM | actives 1.4% (n = 330,000) | S. cerevisiae TIM10 strain growth, BacTiter-Glo luminescence, 24 h;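 active = inhibition of 40% or more at the single tested concentration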;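 also: wild-type TIM10 isogenic control strain grown at permissive 25 °C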
TIM10 conf – growth inhibitors of wild-type TIM10 yeast, confirmation, counter-screen for tim10-1 synthetic lethality project, single concentration, luminescence, S. cerevisiae; actives 63% (n = 4,600); S. cerevisiae tim10 strain growth, BacTiter-Glo luminescence, 24 h; inhibition, % at 10 µM; shares compounds with TIM10 inh;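 active = inhibition of yeast growth at or above a set limit in either of two replicates at 10 µM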;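 also: this counterscreen used the strain with wild-type TIM10; 0% = yeast with DMSO and 100% = medium wells lacking yeast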
* marks the source's active call; other numbers are inactive results; . = no result shown. The list is not random: actives were taken first. Their share in the collection is about 4.7%.

SMILES	ATG4B inhibitor	tim10-1 inh	SKKanGAS inh	PfHsp90 yeast 2	tim23-1 inh	TIM10 inh	TIM10 conf
COc1cccc(OC)c1C(=O)N1CCOCC1	9.5	6.6	7.3	-1.2	8.5	1.7	.
Cc1ccsc1/C=N/Nc1nc2ccccc2s1	3.0	13.0	-10.7	-49.2	39.4	40.0*	44.5*
CCCCOc1ccc(CSCCNC(=S)Nc2ccccc2)cc1	0.4	33.2	10.1	-20.9	33.8	42.3*	-0.4
N/C(=N\OC(=O)c1ccc(Cl)cc1)c1ccccn1	10.7	37.2	5.6	.	48.4	61.7*	47.2*
NCCc1nnc(SCc2c(F)cccc2Cl)o1	1.1	4.1	1.1	-5.0	2.3	-1.4	.
Cc1ccc(N=Cc2c(O)ccc3ccccc23)cc1F	15.8	22.8	7.0	9.5	37.9	23.3	.
NNC(=O)c1ccc2nc(-c3ccc(Br)cc3)cn2c1	-14.5	-48.1	-3.3	54.9	-51.5	40.2*	30.1
Cc1ccc(S(=O)(=O)N2CCC(C)CC2)c([N+](=O)[O-])c1	14.6	18.5	-7.8	-19.9	19.0	9.7	.
CCOC(=O)C1=C(C)NC(=S)N(C(C)=O)C1c1ccc(Cl)cc1 (stereo unspecified)	25.4	24.9	7.5	-11.7	46.7	42.3*	42.0*
Cc1c(CN2CCC(CO)(CCOc3ccccc3)CC2)[nH]c2c(Cl)cccc12	-8.0	-40.3	3.5	5.2	-21.9	44.2*	15.6
O=[N+]([O-])c1ccc(N=Nc2ccc(O)c3ccccc23)cc1	2.1	.	.	-16.0	.	.	.
Cc1cccnc1Nc1nc(-c2ccc(F)cc2)cs1	20.9	19.7	2.9	13.0	47.1	36.5	.
O=S(=O)(CCN1CCCCC1)Oc1ccc(Cl)cc1Cl	6.2	37.5	-8.7	5.4	40.9	49.9*	27.1
N#Cc1ccccc1NC(=S)NC(=O)C1CCC1	-6.1	17.0	.	-13.9	3.5	5.1	.
CCOc1ccc(N/C(SCc2cccc([N+](=O)[O-])c2)=C(/C#N)C(N)=O)cc1	-12.6	39.4	9.4	-56.6	37.7	45.7*	41.5*
C/C=C(/C)C(=O)O[C@@H]1c2c(ccc3ccc(=O)oc23)OC(C)(C)[C@@H]1OC(C)=O	-8.6	21.1	.	38.5	42.6	17.6	.
CCn1cc(C(=O)N2CCN(c3ccccn3)CC2)c(=O)c2cc(S(=O)(=O)N3CCC(C)CC3)ccc21	-5.7	-4.5	-0.3	-12.9	11.9	15.0	.
Cc1ccc2nc(N3CCN(Cc4ccc(F)cc4)C3=O)c(C)cc2c1	-7.2	22.4	-5.7	14.5	3.1	46.3*	60.1*
O=C(NN1C(=O)/C(=C/c2cc([N+](=O)[O-])ccc2O)SC1=S)c1ccccc1O	.	4.8	-13.2	.	9.9	-1.3	.
O=[N+]([O-])c1cc(Cl)cc(/C=N\Nc2ccccn2)c1O	-0.6	16.4	102.4*	.	43.8	41.4*	28.5
CCN(CC)c1ccc(-n2c(C)c(C(C)=O)c(C(C)=O)c2C)cc1	-16.2	37.5	3.6	.	40.6	43.6*	18.6
CN1CCN(C2=Cc3ccccc3Sc3cc(F)c(F)cc32)CC1	-6.1	38.1	12.1	32.9	-6.2	17.1	.
Cc1ccc(NCc2nnc(SCC(=O)N(Cc3ccccc3)C(C)(C)C)o2)c(C)c1	13.0	34.2	-4.4	-14.5	28.8	40.5*	16.3
Cc1ccc(C2CC(C(F)(F)F)n3ncc(C(=O)NCc4ccco4)c3N2)cc1 (stereo unspecified)	5.3	35.6	4.3	.	49.2	47.5*	31.7*
COc1ccc(-c2cc3nc(-c4ccccc4)cc(N4CCCC(O)C4)n3n2)cc1 (stereo unspecified)	-15.4	39.7	53.6*	-32.8	26.2	42.4*	33.6*
SMILES	ATG4B inhibitor	tim10-1 inh	SKKanGAS inh	PfHsp90 yeast 2	tim23-1 inh	TIM10 inh	TIM10 conf
COc1ccc(S(=O)(=O)N2CCN(CCOc3ccccc3Cl)CC2)cc1OC	-35.8	14.7	.	6.8	23.8	96.8*	9.2
Oc1ccc(-c2cccc(-c3ccc(O)cc3)n2)cc1	-21.4	32.5	4.9	.	39.2	44.4*	31.8*
c1ccc(-c2csc(Nc3cccnc3)n2)cc1	-11.9	26.7	-0.4	-2.3	26.5	41.6*	19.7
O=C(N/N=C/c1ccncc1)C1CC1C(=O)N/N=C/c1ccncc1 (stereo unspecified)	-1.6	-1.0	-0.7	18.0	8.2	3.4	.
O=C(N/N=C\c1ccc([N+](=O)[O-])s1)C1COc2ccccc2O1 (stereo unspecified)	-9.6	-11.6	17.0	-9.1	-10.9	-51.8	.
O=[N+]([O-])c1ccc(O)c(C2=NNC(c3ccccc3F)C2)c1 (stereo unspecified)	3.7	35.5	15.7	-56.3	42.9	49.9*	56.7*
COc1ccccc1NC(=S)N(C(C)C)C(C)c1ccccn1 (stereo unspecified)	3.4	28.2	-10.1	.	21.5	-12.6	.
Cc1ccc(C(=O)Oc2ccc(C(=O)COC(=O)C3CC(=O)N(Cc4ccco4)C3)cc2)cc1 (stereo unspecified)	1.1	39.5	-0.7	.	21.0	40.6*	13.3
Fc1ccc(-c2cc3nc(-c4ccccc4)cc(N4CCOCC4)n3n2)cc1	-1.2	2.1	3.4	-18.9	-7.3	-0.4	.
O=C(COc1cccnc1[N+](=O)[O-])NCCc1ccc(Cl)cc1Cl	0.9	12.3	12.5	-0.6	-0.7	11.9	.
COc1ccc(CNC(=O)c2c(C)nc3ccccn23)cc1	-16.8	23.6	-1.7	21.3	24.0	-0.5	.
O=C(O)c1ccc(C=NNC(=O)c2cccc3ccccc23)cc1	1.6	.	.	-45.9	.	.	.
Cc1ccc(C(O)P(=O)(OC2CCCCC2)OC2CCCCC2)cc1 (stereo unspecified)	7.3	38.4	12.1	-26.1	35.3	40.4*	38.8*
CC(C)(C)C1=CC(=Nc2ccccc2N)C=C(C(C)(C)C)C1=O	1.7	6.7	11.1	-23.9	5.6	-3.9	.
C[n+]1c2n(c3ccccc31)N=C(c1ccc(Cl)cc1)CS2	3.6	36.6	5.7	-56.4	38.1	41.1*	44.2*
COc1cc(/C=C(/C(=O)c2cccs2)c2nc3ccccc3[nH]2)ccc1O	-1.9	38.1	5.3	15.8	24.6	43.2*	33.6*
Cc1cc(C)c(S(=O)(=O)Nc2cc(SCC(=O)O)c(O)c3ccccc23)cc1C	0.6	.	7.5	.	.	.	.
O=C1NC[C@H](Cc2ccc(O)cc2)N(CC2CCCCC2)C1=O	-11.7	0.6	1.3	-11.8	11.1	-9.5	.
Cc1ccccc1N1CCN(C(=O)c2ccc(Oc3ccc(C(F)(F)F)cn3)cc2)CC1	17.1	37.6	5.6	3.2	38.3	47.2*	42.8*
Cc1cc(C)nc(SCc2ccc(Br)cc2)n1	-1.1	-1.3	11.4	-52.5	15.8	1.6	.
Cc1c(C(=O)Nc2nc3ccccc3[nH]2)oc2c(Cl)cccc12	-14.4	3.7	66.8*	-12.3	45.5	44.2*	24.2
